This note sets out measurements from PubChem BioAssay (EPA / NIEHS).

Values joined by “and” are separate entries in the source; they are usually repeats but may differ in a detail not shown here. Equal entries are not always repeated. Records with an inconclusive call do not appear. Active and inactive are the calls of the source. How the source made its calls: active means hit-call score of the fitted dose curve at least 0.9, where 1 is the maximum; inconclusive means response in the unintended direction; inactive means score below 0.9.

This assay can be described thus: CCTE_Shafer_MEA_dev_active_electrodes_number: CCTE's Neural Network Formation Assay for Number of Active Electrodes, Shafer Lab (AID 2284040).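 On AC50: potency for loss of active electrodes versus DMSO so lower counts are hits.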 The protocol:
CCTE_Shafer_MEA_dev assay is conducted using Axion Biosystems 48 well microelectrode array (MEA) plates and Maestro recording system. Each well of the MEA plate contains a grid of 16 microelectrodes embedded in the culture surface. Electrically active cells, such as neurons, can be cultured over the electrodes, and electrical activity in these cells can be recorded extracellularly. The spontaneous firing of neurons is captured from each electrode on a microsecond timescale providing both temporally and spatially precise data. […] The CCTE_Shafer_MEA_dev assay uses primary cultures of rat cortical neurons. Recordings are made on days post-plating 5, 7, 9 and 12. As these cultures mature over time, neural networks develop functional activity and form cohesive networks in which electrical activity can be highly coordinated. CCTE_Shafer_MEA_dev_active_electrodes_number is 1 of 19 assay components of the CCTE_Shafer_MEA_dev assay. It measures the number of electrodes in a well with a mean firing rate of at least 5 spikes (action potential firings) per minute during a recording in a microelectrode array (MEA) using Axion Biosystems Maestro 768 channel amplifier with the AxIS adaptive spike detector. To collapse across multiple recordings made on days post-plating 5, 7, 9 and 12, the trapezoidal area-under-the-curve of the component is calculated.Data from the assay component CCTE_Shafer_MEA_dev_active_electrodes_number was analyzed into 1 assay endpoint. This assay endpoint, CCTE_Shafer_MEA_dev_active_electrodes_number, was analyzed in the negative analysis fitting direction relative to DMSO as the negative control and baseline of activity. Using a type of functional reporter, gain or loss-of-signal activity can be used to understand electrical activity.
On the day prior to culture, each well was coated thoroughly with 150 uL of 0.05% polyethyleneimine (PEI, Sigma Cat P3143) in 50 mM HEPES (Sigma Cat H7523) at a pH of 8. The plate was incubated at 37C for one hour. PEI was rinsed out with 500 uL of sterile water three times. Plates were stored at 4C until the day of culture. This culture was plated at a seeding density of 1.5 x 10^5 cells/well on a 48-well MEA plate, prepared as described above. Cells were administered via a 25 uL media/laminin ([…]; Sigma Cat L2020-1MG) drop directly onto the microelectrode array, as adding the cells with the laminin results in better attachment than pre-coating with laminin. After 2 hours, an additional 475 uL of cortical media was added and the cells returned to the incubator. Exposure starts at day 0 of plating and is continued over twelve days of network development until the experiment is terminated. Cells are fed with fresh medium on DIV 5 and 9, following the recordings on those days. The entire volume of media in the well is exchanged and any vehicle or compound treatment is renewed. Complete details are found in OP-NHEERL/ISTD/SBB/TJS/2015-03-r0 (available on request, email shafer.tim@epa.gov). Measurement of the electrical activity is non-invasive, and recordings can be made from the same plate over multiple different days of the culture. In cortical neurons, this allows for the measurement of extracellular action potentials over the period during which networks form in the MEA plate.
On to `OCCC(F)(F)C(F)(F)C(F)(F)C(F)(F)C(F)(F)C(F)(F)C(F)(F)C(F)(F)F`, for which the outcome was inactive. With `c1ccc2c(c1)Cc1ccccc1-2`, the outcome was inactive. `C=C(C)C(=O)OCCC(F)(F)C(F)(F)C(F)(F)C(F)(F)C(F)(F)C(F)(F)F`: the molecule was classed as inactive. What is called AC50 is the concentration giving half of the maximal activity seen. With `CC1=C(/C=C/C(C)=C/C=C/C(C)=C/C(=O)O)C(C)(C)CCC1`, the AC50 is 15 µM (active). As for `CN1CCC[C@H]1c1cccnc1`, the outcome was inactive. For `CC(O)CO` (stereo not given), the molecule was classed as inactive. Turning to `CC#C[C@]1(O)CC[C@H]2[C@@H]3CCC4=CC(=O)CCC4=C3[C@@H](c3ccc(N(C)C)cc3)C[C@@]21C`, the AC50 is 4.73 µM (active) and 17.8 µM (active). On to `c1ccc2c(c1)ccc1ccccc12`, for which the call was inactive. The same measure, in the same setting: to `c1ccc2cc3c(ccc4ccccc43)cc2c1` belongs “inactive”; to `OCCC(F)(F)C(F)(F)C(F)(F)C(F)(F)C(F)(F)C(F)(F)F`, “inactive”.
